# According to ChEMBL document CHEMBL4296183, “CO-ADD screening of NIH NCI Natural Product Set III” (2020):
# Tested on: Staphylococcus aureus
# Assay: Antibacterial activity against Staphylococcus aureus MRSA ATCC 43300 (CO-ADD:GP_020); MIC in CAMBH media using NBS plates, by Resazurin F(560/590)
# Format: functional
# Settings: Concentration 20 uM, ASSAY_TEST Inhibition of Bacterial Growth, detection method Resazurin, Fluorescence (ex560/em590), MEDIA CAMHB, plate type 384well, CORNING #3640, time 18 hr
row,Compound,Inhibition
1,CC(=O)O.COc1ccc2c(=O)oc3c(OC)cc(CCN(C)C)c4c(=O)oc1c2c34,18.21%
2,COc1cc(C)c2c(c1C=O)Oc1c(c(C)c(O)c3c1C(O)OC3=O)OC2=O (stereo not drawn) [STICTIC ACID],1.81%
3,CC1(C)C(=O)N2c3ccccc3C3(CC(N4C(=O)c5ccccc5C4=O)C(=O)O3)C2N1C(=O)OCc1ccccc1 (stereo not drawn),-7.98%
4,COc1c2occc2cc2ccc(=O)oc12 [METHOXSALEN],3.08%
5,C=C1C(=O)OC2CC(C)C3(O)CCC(=O)C3(C)CC12 (stereo not drawn),18.37%
6,COc1ccc2c(c1OC)C(=O)O[C@@H]2[C@H]1c2c(cc3c(c2OC)OCO3)CCN1C [NOSCAPINE],1.91%
7,CC(C)CC1NC(=O)C(C(C)C)NC(=O)CC(C)COC(=O)C(CC(C)C)N(C)C(=O)C(C(C)C)NC(=O)C(C(C)C)OC1=O (stereo not drawn),-2.11%
8,COc1c2occc2c(OC)c2c(=O)cc(C)oc12 [KHELLIN],20.27%
9,CCCCCc1cc(O)cc2c1Oc1cc(O)cc(C(=O)CCCC)c1C(=O)O2,23.6%
10,CC(=O)Oc1ccc2ccc(=O)oc2c1OC(C)=O,18.68%
11,O=c1oc2c(O)c(O)cc3c(=O)oc4c(O)c(O)cc1c4c23 [ELLAGIC ACID],-17.94%
12,COC(=O)[C@@H]1[C@H]2C[C@@H]3c4[nH]c5ccccc5c4CCN3C[C@@H]2CC[C@@H]1O,20.93%
13,COc1cc([C@@H]2c3cc4c(cc3[C@@H](OC3OC5CO[C@@H](c6cccs6)OC5C(O)C3O)[C@H]3COC(=O)[C@H]23)OCO4)cc(OC)c1O (stereo partly drawn),7.05%
